Literature values in PubChem BioAssay AID977611.
Out of some 3,900 compounds screened, about 3,900 (100%) were called active. No cut-off is given here; in the data, nearly all actives have Kd up to about 4200 µM. So high a share suggests a set chosen from earlier hits. Some of the results follow. Numbered stars: 1 amine (or outer) side, 2 acyl side, 3 side chain; on linkers, the order of the positions; unused ones are H or OH. Where a SMILES comes first, the peptide text is derived from it. Square brackets hold non-standard residues; d marks the D form. Residues, ends and D or L forms follow the SMILES beside them. Peptide text beside a SMILES is read from it. [ ]: non-standard residue; d: D form. X1 = O=C([C@H](Cc1ccc(O[P+](O)(O)O)cc1)N[*:1])[*:2]; Orn(CH(NH2)2) = NC(N)NCCC[C@H](N)C(=O)O

Experiment: PubChem AID 977611
Conditions: PDB protein-ligand complexes, literature Kd

For `O=C(CO[P+](O)(O)O)NO`, the Kd (protein: Fructose-bisphosphate aldolase, PDB entry 4del) is given as 0.0211 µM (active).
For `O=C(CO)[C@@H](O)[C@H](O)[C@H](O)CO[P+](O)(O)O`, the Kd (protein: Glucokinase regulatory protein, PDB entry 3w0l) is listed as 0.095 µM (active).
In the case of `O=C(O)[C@H](O)CO[P+](O)(O)O`, the Kd (protein: human phosphoglycerate kinase, PDB entry 3c39) is given as 109 µM (active).
In the case of `O=C(O)c1ccc(-c2ccc(C(=S)NCc3ccc(-c4ccnn4-c4ccc(Cl)c(Cl)c4)cc3)c(Cl)c2)o1`, the Kd (protein: Replication protein A 70 kDa DNA-binding subunit, PDB entry 4lwc) is given as 0.19 µM (active).
For `COCCO[C@@H]1COCCOC[C@H]1OCCOC`, the Kd (protein: METAL-BINDING PROTEIN YODA, PDB entry 4aw8) is listed as 0.022 µM (active).
For `C[C@@H](O)[C@H](NC(=O)[C@@H]1CCCN1C(=O)[C@H](CO)NC(=O)[C@H](Cc1ccc(O)cc1)NC(=O)[C@H](CO)NC(=O)[C@@H]1CCCN1)C(=O)N[C@@H](CO)C(=O)N1CCC[C@H]1C(=O)N[C@H](C=O)CO` (H-PSYSPTSPS-aldehyde), the Kd (protein: CTD INTERACTING DOMAIN of RNA processing factor SCAF8(N15M/Y17M), PDB entry 3d9o) is given as 1000 µM (active).
In the case of `C[C@@H](O)[C@H](NC(=O)[C@@H]1CCCN1C(=O)[C@H](CO[P+](O)(O)O)NC(=O)[C@H](Cc1ccc(O)cc1)NC(=O)[C@H](CO)NC(=O)[C@@H]1CCCN1)C(=O)N[C@@H](CO[P+](O)(O)O)C(=O)N1CCC[C@H]1C=O`, the Kd (protein: CTD INTERACTING DOMAIN of RNA processing factor SCAF8(R112T), PDB entry 3d9p) is given as 29 µM (active).
In the case of `C[C@@H](O)[C@H](NC(=O)[C@@H]1CCCN1C(=O)[C@H](CO[P+](O)(O)O)NC(=O)[C@H](Cc1ccc(O)cc1)NC(=O)[C@H](CO)NC(=O)[C@@H]1CCCN1)C(=O)N[C@@H](CO)C(=O)N1CCC[C@H]1C(=O)N[C@@H](CO)C(=O)O`, the Kd (protein: Rtt103 CTD-interacting domain, PDB entry 2l0i) is listed as 15 µM (active).
In the case of `NC(=S)Nc1ccc(C[C@H](CN(CC(=O)O)[C@H]2CCCC[C@@H]2N(CC(=O)O)CC(=O)O)N(CC(=O)O)CC(=O)O)cc1`, the Kd (protein: Neutrophil gelatinase-associated lipocalin (mutation), PDB entry 4iaw) is listed as 0.000234 µM (active) and the Kd (protein: Neutrophil gelatinase-associated lipocalin (mutation), PDB entry 4iax) is listed as 0.000273 µM (active).
For `N#CCCNc1nonc1-c1nc2ccccc2n1CC(=O)c1ccc(N)cc1`, the Kd (protein: Tubulin, PDB entry 4o2a) is listed as 1.8 µM (active).
In the case of `CC(C)[C@H](NC(=O)[C@H](CCCNC(N)N)NC(=O)[C@@H](NC(=O)[C@@H]1CCCN1)[C@@H](C)O)C(=O)N[C@@H](CO)C(=O)N[C@@H](CO[P+](O)(O)O)C(=O)N1CCC[C@H]1C(=O)N[C@H](C(=O)N[C@@H](Cc1ccccc1)C(=O)NCC(=O)N[C@@H](C)C(=O)N[C@H](C(=O)O)[C@@H](C)O)C(C)C`, the Kd (protein: Breast cancer type 1 susceptibility protein, PDB entry 1y98) is listed as 3.7 µM (active).
In the case of `CC(C)C[C@H](NC(=O)[C@@H]1CCCN1C(=O)CNC(=O)[C@H](Cc1ccccc1)NC(=O)[C@@H](N)CC(=O)O)C(=O)N[C@H](C(=O)NCC(=O)N[C@@H](C)C(=O)O)C(C)C` (H-DFGPLVGA-OH), the Kd (protein: ?-adaptin ear domain of GGA3, PDB entry 1p4u) is given as 5 µM (active).
In the case of `CC[C@H](C)[C@H](N)C(=O)N[C@@H](CO)C(=O)N[C@@H](CCCNC(N)N)C(=O)N[C@@H](CO)C(=O)N[C@H](C(=O)N[C@@H](CO[P+](O)(O)O)C(=O)N1CCC[C@H]1C(=O)N[C@H](C(=O)N[C@@H](Cc1ccccc1)C(=O)N[C@@H](CC(N)=O)C(=O)N[C@@H](CCCCN)C(=O)N[C@@H](CCC(N)=O)C(=O)O)[C@@H](C)O)[C@@H](C)O`, the Kd (protein: Breast cancer type 1 susceptibility protein, PDB entry 1t29) is given as 0.9 µM (active).
For `CSCC[C@H](NC(=O)[C@@H]1CCCN1C(=O)[C@H](Cc1ccc(O)cc1)NC(=O)[C@@H](N)Cc1ccccc1)C(=O)N[C@@H](CC(C)C)C(=O)N[C@@H](CCCNC(N)N)C(=O)N[C@@H](Cc1ccc(O)cc1)C(=O)N[C@H](C(=O)N[C@@H](CC(N)=O)C(=O)NCC(=O)N1CCC[C@H]1C(=O)N1CCC[C@H]1C(=O)N1CCC[C@H]1C(=O)N[C@H](C(=O)O)[C@@H](C)O)[C@@H](C)O` (H-FYPML[Orn(CH(NH2)2)]YTNGPPPT-OH), the Kd (protein: SUN domain-containing protein 2, PDB entry 4fi9) is given as 0.0456 µM (active).
For `CSCC[C@H](NC(=O)[C@@H]1CCCN1C(=O)[C@H](CC(N)=O)NC(=O)[C@@H]1CCCN1C(=O)[C@H](Cc1cnc[nH]1)NC(=O)[C@@H](N)CC(C)C)C(=O)N[C@@H](Cc1ccc(O[P+](O)(O)O)cc1)C(=O)N[C@@H](C)C(=O)N[C@@H](CCCNC(N)N)C(=O)O` (H-LHPNPM[X1]A[Orn(CH(NH2)2)]-OH), the Kd (protein: Protein Dok7(PH-PTB), PDB entry 3ml4) is listed as 4.7 µM (active).
For `NC(N)NCCC[C@H](N)C(=O)N[C@@H](CO)C(=O)N[C@@H](Cc1ccccc1)C(=O)N[C@@H](CO[P+](O)(O)O)C(=O)N[C@@H](CCC(=O)O)C(=O)N1CCC[C@H]1C(=O)N[C@@H](Cc1ccccc1)C(=O)NCC(=O)O`, the Kd (protein: 14-3-3 protein epsilon, PDB entry 3ual) is given as 1.55 µM (active).
For `CC[C@H](C)[C@H](NC(=O)[C@H](CCCNC(N)N)NC(=O)[C@H](CC(N)=O)NC(=O)[C@H](Cc1ccccc1)NC(=O)[C@@H](NC(=O)[C@@H]1CCCN1C(=O)[C@H](CC(C)C)NC(=O)[C@H](CCCNC(N)N)NC(=O)[C@@H](N)CCCNC(N)N)[C@@H](C)CC)C(=O)N[C@@H](CO)C(=O)N[C@H](C(=O)N[C@@H](CO)C(=O)O)C(C)C` (H-[Orn(CH(NH2)2)][Orn(CH(NH2)2)]LPIFN[Orn(CH(NH2)2)]ISVS-OH), the Kd (protein: CCR4-NOT transcription complex subunit 1, PDB entry 4j8s) is listed as 2 µM (active).
In the case of `C[C@H](N)C(=O)N[C@@H](CS)C(=O)N[C@@H](CO[P+](O)(O)O)C(=O)N1CCC[C@H]1C(=O)N[C@@H](CCC(N)=O)C(=O)N[C@@H](Cc1ccccc1)C(=O)NCC(=O)O`, the Kd (protein: Breast cancer type 1 susceptibility protein, PDB entry 4igk) is given as 28.2 µM (active).
In the case of `C[C@H](NC(=O)[C@H](CCC(=O)O)NC(=O)[C@@H]1CCCN1C(=O)[C@H](Cc1ccccc1)NC(=O)[C@@H](NC(=O)[C@@H]1CCCN1C(=O)[C@H](CO[P+](O)(O)O)NC(=O)[C@H](CCC(N)=O)NC(=O)[C@@H]1CCCN1)[C@@H](C)O)C(=O)NCC(=O)O`, the Kd (protein: Breast cancer type 1 susceptibility protein(BRCA1), PDB entry 3coj) is given as 5.2 µM (active).
In the case of `CC(C)[C@H](NC(=O)[C@@H]1CCCN1C(=O)[C@H](CO[P+](O)(O)O)NC(=O)[C@@H](N)CCCNC(N)N)C(=O)N[C@@H](Cc1ccccc1)C(=O)N[C@@H](CO)C(=O)O`, the Kd (protein: Breast cancer type 1 susceptibility protein, PDB entry 4ifi) is given as 3.34 µM (active).
In the case of `CC(C)C[C@H](NC(=O)CNC(=O)[C@H](CC(N)=O)NC(=O)[C@@H](N)Cc1ccccc1)C(=O)N[C@H](C(=O)N[C@@H](CO[P+](O)(O)O)C(=O)N1CCC[C@H]1C(=O)N[C@@H](CCC(N)=O)C(=O)N[C@@H](CCCNC(N)N)C(=O)N[C@@H](CO[P+](O)(O)O)C(=O)O)[C@@H](C)O`, the Kd (protein: Saccharomyces cerevisiae Skp1 and Cdc4 (263-744), PDB entry 3v7d) is given as 0.41 µM (active).
In the case of `CC(C)C[C@H](NC(=O)[C@H](CCCNC(N)N)NC(=O)[C@H](Cc1ccccc1)NC(=O)[C@@H](N)CC(C)C)C(=O)N[C@@H](CCCNC(N)N)C(=O)N[C@@H](Cc1c[nH]cn1)C(=O)N[C@@H](Cc1ccccc1)C(=O)N1CCC[C@H]1C(=O)N[C@@H](CS)C(=O)NCC(=O)N[C@@H](CC(N)=O)C(=O)N[C@H](C(=O)N[C@@H](CC(N)=O)C(=O)N[C@@H](Cc1ccc(O)cc1)C(=O)NCC(=O)N[C@@H](Cc1ccc(O)cc1)C(=O)N[C@@H](CCC(N)=O)C(=O)N[C@@H](CCC(N)=O)C(=O)N[C@@H](CCC(N)=O)C(=O)O)C(C)C` (HELM PEPTIDE1{L.F.[NC(N)NCCC[C@H](N[*:1])C(=O)[*:2]].L.[NC(N)NCCC[C@H](N[*:1])C(=O)[*:2]].H.F.P.C.G.N.V.N.Y.G.Y.Q.Q.Q}$$$$V2.0), the Kd (protein: PTB domain of SNT-2, PDB entry 2kup) is listed as 0.2 µM (active).
